A number with no mark means an inactive call. Activity calls are given as the source filed them. Calls follow the shape of the dose curve; as a rule, active = well fitted curve in the direction sought with a large enough effect in the repeat runs; inconclusive = weak or mixed curves; inactive = flat fitted curve, though single readings scatter.
% is scaled to controls: 0 for no effect and ±100 for the full control effect.

The nature of this assay: qHTS assay to test for compound auto fluorescence at 460 nm (blue) in HepG2 cells (AID 720687). The note with it: autofluorescence 405/460 nm, 1 h; series mostly up to 91.3 µM. The text has this:
U.S. Tox21 Program National Center for Advancing Translational Sciences [NCATS] NIH Chemical Genomics Center [NCGC] U.S. Environmental Protection Agency [EPA] National Institutes of Environmental Health Sciences [NIEHS] National Toxicology Program [NTP] U.S. Food and Drug Administration [FDA] Tox21 Assay Overview: Compound auto fluorescence often interferes with screening of the compound library against various biological targets and signaling pathways. Some of these compounds may have fluorophoric properties. Such properties may interfere with the assay outputs resulting in false positives and/or negatives. To decrease such complications and ensure the compound activities are relevant in terms of biological response, the Tox21 10K compound library was screened for auto fluorescence. From the fluorophores used as reporter signals in our screening assays, the auto fluorescence equivalencies of compounds against three fluorophores have been evaluated: Triamterene, Fluorescein and Rose Bengal sodium for blue, green and red fluorescence, respectively. The fluorescence intensities were measured using Excitation/Emission wavelengths at 405/460nm, 485/535nm and 540/590nm for blue, green and red labels, respectively. This assay includes the blue fluorescence data.
Tox21 Assay Protocol Summary: 2,000 HepG2 cells in 5 uL of culture medium (MEM containing 10% FBS) per well were dispensed into black wall/clear bottom 1536-well plates using a Multidrop Combi Dispenser (ThermoFisher Scientific, Waltham, MA). The assay plates were incubated overnight at 37 C to allow cell attachment to the well bottom, followed by the transfer of 23 nL compound or DMSO vehicle by a pintool work station (Kalypsys , San Diego, CA). After the assay plates were incubated for 1 hr at 37 C and 5% CO2, fluorescence intensities in the assay plates were measured by an Envision (PerkinElmer, Shelton, CT) plate reader using three labels for measuring blue, green and red fluorescence at […] 460, 535 and 590 nm respectively.
With `CC(C)NC(=O)c1ccccc1N`, the compound was classed as inactive.

As for `CC(=O)Oc1cccc2c1C(=O)c1c(OC(C)=O)cc(C(=O)O)cc1C2=O`, the outcome was inactive.

Turning to `c1ccc(-c2ccc(-c3ccccc3)cc2)cc1`, the fluorescence, % of fluorescent control was -0.024% [at 18.6 µM].

On to `COc1ccc(/C=C/c2cc(OC)cc(=O)o2)cc1`, for which the call was inactive.

For `CCCC1CCOC(C)S1` (stereo not given), the compound was classed as inactive.

In the case of `O=C(O)CCc1nc2ccccc2[nH]1`, the call was inactive.

In the case of `CCCCOc1ccc(N)cc1`, the compound was called inactive.

Turning to `CCCC1CCCC(=O)O1` (stereo not given), the compound was classed as inactive.

Consider `O=C(OC1C[C@H]2CC[C@@H](C1)[N+]21CCCC1)C(O)(c1ccccc1)c1ccccc1` (stereo not given in full), for which the compound was called inactive.

With `Cc1ccc(NC(=O)c2ccc(CN3CCN(C)CC3)cc2)cc1Nc1nccc(-c2cccnc2)n1`, the outcome was inactive.

As to `O=C(c1ccc(Cl)cc1)c1ccc(Cl)cc1`, the call was inactive.

As for `CCCc1ccc(OC)cc1`, the compound was called inactive.

Turning to `CCCCCO`, the compound was classed as inactive.

`CC(C)CCCCCCCOC(=O)c1ccc(C(=O)OCCCCCCCC(C)C)c(C(=O)OCCCCCCCC(C)C)c1`: the call was inactive.

Regarding `CCC1=C(C)CN(C(=O)NCCc2ccc(S(=O)(=O)NC(=O)NC3CCC(C)CC3)cc2)C1=O` (stereo not given), the outcome was inactive.

Regarding `O=Cc1ccc(Cl)c([N+](=O)[O-])c1`, the outcome was inactive.

In the case of `C=C(C)C(=O)OCCCCCCCCCCOC(=O)C(=C)C`, the compound was classed as inactive.

Consider `O=C(O)c1ccccc1-n1cc(C(=O)O)c(=O)c2cc(Nc3c(F)cc(F)cc3Cl)c(Cl)cc21`, for which the compound was classed as inactive.

Consider `CCCC(=O)OCc1ccccc1`, for which the result was inactive.

In the case of `CC(=O)Nc1ccccc1O`, the outcome was inactive.

As for `Nc1nc(Cl)nc2c1ncn2[C@H]1C[C@H](O)[C@@H](CO)O1`, the outcome was inactive.

As for `Cc1cc(N)n(-c2ccccc2)n1`, the call was inactive.

For `O=C(N[C@@H](Cc1ccccc1)[C@@H](O)C(=O)N1C[C@@H](O)[C@@H](O)C1)c1cc2cc(Cl)ccc2[nH]1`, the compound was classed as inactive.

For the compound `CNc1ccccc1`, the result was inactive.

For the compound `CCCOC(C)=O`, the compound was classed as inactive.

In the case of `CC[C@H](NC(C)C)[C@H](O)c1ccc(O)c2[nH]c(=O)ccc12`, the result was inactive.

As to `COc1cc(C)c(Cc2cnc(N)nc2N)cc1OC`, the result was inactive.

Consider `Cc1c(Cl)cccc1[N+](=O)[O-]`, for which the outcome was inactive.

On to `COC(=O)Cc1cccc2ccccc12`, for which the result was inactive.

For the compound `O=C(O)c1cccnc1Nc1cccc(C(F)(F)F)c1`, the outcome was inactive.

As to `C=C[Si]1(C)O[Si](C)(C=C)O[Si](C)(C=C)O[Si](C)(C=C)O1` (stereo not given), the compound was called inactive.

As for `CCCCCCCCCCCCCCCCN`, the outcome was inactive.

Regarding `C[C@]12CCC(=O)C=C1[C@@H]1C[C@@H]1[C@H]1[C@@H]3[C@@H]4C[C@@H]4[C@@]4(CCC(=O)O4)[C@@]3(C)CC[C@@H]12`, the result was inactive.

Take `CC(C)Oc1ccccc1O`: the outcome was inactive.

Consider `O=C(O)c1ccccc1[N+](=O)[O-]`, for which the result was inactive.

In the case of `OCCCO`, the compound was classed as inactive.

With `C/C(=C\C(C)CC(C)CC(C)C)C1CC(=O)OC1=O` (stereo not given), the compound was called inactive.

Consider `CC(=O)c1cccnc1`, for which the compound was classed as inactive.

Turning to `Cc1ccc(S(=O)(=O)NC(=O)NC2CCCC2)cc1`, the call was inactive.

With `CCN(CCCCOC(=O)c1ccc(OC)c(OC)c1)C(C)Cc1ccc(OC)cc1` (stereo not given), the fluorescence, % of fluorescent control was 0.0432% [at 18.6 µM].

These data come from PubChem BioAssay (Tox21).
